Counter-ions that a name gives are not always drawn.
Legend:
Settings in all cases: incubation time: 27 h, anaerobic, 37 °C;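 for the amine columns active = adjusted P below 0.05 in both replicates with a change the same way and a mean fold change under 0.8 or over 1.25; inactive = the rest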
[1] = tested on: Clostridium sporogenes DSM 1664; assay: growth (OD595) fold change vs plate DMSO controls (fold change (ratio)); higher = more growth
Procedure, shortened: (§1)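 Growth is expressed as the fold change relative to the median of the DMSO control wells on each plate. Cultures in mGAM were grown anaerobically in 96-well plates for 27 h at 37 °C, shaken, and read at 595 nm. Readings were blank-subtracted, corrected for compound background with 20 µM compound solutions in water, and converted to OD with a calibration factor of 5. Fold changes above 1.5 were set to NA, and each value is the mean of 2 biological replicates.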

Escherichia coli IAI1 [2] = assay: as above
Procedure, shortened: as §1

[3] = tested on: Klebsiella aerogenes DSM 30053; assay: as above
Procedure, shortened: as §1

[4] = tested on: Ruminococcus gnavus DSM 108212; assay: as above
Procedure, shortened: as §1

[5] = tested on: Klebsiella aerogenes DSM 30053; assay: fold change of Histamine concentration vs plate DMSO controls (fold change (ratio)); higher = more amine produced, active = hit call of the paper (significant change in both replicates, either direction)
Procedure, shortened: (§2)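 Amine values are fold changes relative to DMSO-only wells on the same plate. They derive from 27 h, 37 °C anaerobic mGAM cultures of four gut bacterial strains in 80 µL wells, dosed at 20 µM final, or 50 µM final for sweeteners. Extraction of the whole culture, LC–triple-quadrupole MS in dynamic MRM mode, external calibration curves and within-batch drift correction were used, with 2 biological replicates averaged.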

[6] = tested on: Clostridium sporogenes DSM 1664; assay: fold change of Tryptamine concentration vs plate DMSO controls (fold change (ratio)); higher = more amine produced, active = hit call of the paper (significant change in both replicates, either direction)
Procedure, shortened: as §2

[7] = tested on: Ruminococcus gnavus DSM 108212; assay: as above
Procedure, shortened: as §2

Escherichia coli IAI1 [8] = assay: fold change of Putrescine concentration vs plate DMSO controls (fold change (ratio)); higher = more amine produced, active = hit call of the paper (significant change in both replicates, either direction)
Procedure, shortened: as §2

[9] = tested on: Klebsiella aerogenes DSM 30053; assay: as above
Procedure, shortened: as §2

Escherichia coli IAI1 [10] = assay: fold change of Cadaverine concentration vs plate DMSO controls (fold change (ratio)); higher = more amine produced, active = hit call of the paper (significant change in both replicates, either direction)
Procedure, shortened: as §2

[11] = tested on: Klebsiella aerogenes DSM 30053; assay: as above
Procedure, shortened: as §2

[12] = tested on: Ruminococcus gnavus DSM 108212; assay: fold change of 2-Phenylethylamine concentration vs plate DMSO controls (fold change (ratio)); higher = more amine produced, active = hit call of the paper (significant change in both replicates, either direction)
Procedure, shortened: as §2

SMILES | growth [1] | growth (Escherichia coli IAI1 [2]) | growth [3] | growth [4] | fold change of Histamine concentration [5] | fold change of Tryptamine concentration [6] | fold change of Tryptamine concentration [7] | fold change of Putrescine concentration (Escherichia coli IAI1 [8]) | fold change of Putrescine concentration [9] | fold change of Cadaverine concentration (Escherichia coli IAI1 [10]) | fold change of Cadaverine concentration [11] | fold change of 2-Phenylethylamine concentration [12]
COc1ccccc1N1CCN(CCCNc2cc(=O)n(C)c(=O)n2C)CC1 [Urapidil hydrochloride] (20 µM) | 0.984 | 0.934 | 1 | 0.999 | 0.993 (inactive) | 1.04 (inactive) | 0.977 (inactive) | 0.978 (inactive) | 1.01 (inactive) | 1.03 (inactive) | 1 (inactive) | 0.971 (inactive)
C[C@H](N)[C@H](O)c1cccc(O)c1 [Metaraminol bitartrate] (20 µM) | 1.04 | 0.987 | 1.09 | 0.95 | 1.04 (inactive) | 1.05 (inactive) | 1.08 (inactive) | 1.02 (inactive) | 1.02 (inactive) | 0.982 (inactive) | 0.998 (inactive) | 1.12 (inactive)
COc1ccccc1N1CCN(CC(O)COc2cccc3ccccc23)CC1 (stereo not drawn) [Naftopidil dihydrochloride] (20 µM) | 1.11 | 0.99 | 1.17 | 0.961 | 0.884 (inactive) | 1.02 (inactive) | 0.888 (inactive) | 0.981 (inactive) | 1.01 (inactive) | 1.06 (inactive) | 1.02 (inactive) | 0.963 (inactive)
NC(=O)N/N=C/c1ccc([N+](=O)[O-])o1 [Nitrofural] (20 µM) | 1.07 | 1 | 0.973 | 0.979 | 0.768 (inactive) | 0.906 (inactive) | 0.792 (active) | 0.6 (active) | 0.947 (inactive) | 1.22 (inactive) | 1.01 (inactive) | 0.836 (inactive)
C[N+](C)(C)C[C@H](O)CC(=O)[O-] [Levocarnitine] (20 µM) | 0.997 | 1 | 0.994 | 0.966 | 1.04 (inactive) | 0.955 (inactive) | 1.07 (inactive) | 1.02 (inactive) | 1.03 (inactive) | 0.929 (inactive) | 1.09 (inactive) | 1.22 (inactive)
Cc1c(C(=O)NN2CCCCC2)nn(-c2ccc(Cl)cc2Cl)c1-c1ccc(Cl)cc1 [Rimonabant] (20 µM) | 0.981 | 0.979 | 1 | 1.04 | 1.03 (inactive) | 0.906 (inactive) | 0.897 (inactive) | 1.01 (inactive) | 1.02 (inactive) | 1.04 (inactive) | 0.998 (inactive) | 0.841 (inactive)
CC(C)NC[C@@H](O)COc1ccc(CC(N)=O)cc1 [(R,+) Atenolol] (20 µM) | 1.19 | 1.01 | 1.12 | 1.16 | 0.951 (inactive) | 1.05 (inactive) | 1.06 (inactive) | 1.19 (inactive) | 1.02 (inactive) | 0.921 (inactive) | 1.04 (inactive) | 1.08 (inactive)
Cc1ccccc1C(=O)Nc1ccc(C(=O)N2CCCC(O)c3cc(Cl)ccc32)c(C)c1 (stereo not drawn) [Tolvaptan] (20 µM) | 1.16 | 0.991 | 0.985 | 1.06 | 1.05 (inactive) | 0.919 (inactive) | 0.964 (inactive) | 0.955 (inactive) | 1.01 (inactive) | 0.995 (inactive) | 1 (inactive) | 0.924 (inactive)
O=C(Cn1c(=O)sc2ccc(Cl)cc21)N1CCN(CCO)CC1 [Tiaramide Hydrochloride] (20 µM) | 0.912 | 1 | 1 | 0.982 | 1.01 (inactive) | 1.08 (inactive) | 1.07 (inactive) | 0.959 (inactive) | 0.993 (inactive) | 0.963 (inactive) | 0.991 (inactive) | 1.13 (inactive)
CCOC(=O)C1=C(C)NC(C)=C(C(=O)OCC)C1c1ccccc1/C=C/C(=O)OC(C)(C)C [Lacidipine] (20 µM) | 1.03 | 0.928 | 0.929 | 1.12 | 1.13 (inactive) | 0.849 (inactive) | 0.944 (inactive) | 0.962 (inactive) | 1.03 (inactive) | 1.01 (inactive) | 0.979 (inactive) | 0.955 (inactive)
C[C@@H]1C[C@H]2[C@@H]3C[C@H](F)C4=CC(=O)C=C[C@]4(C)[C@@]3(F)[C@@H](O)C[C@]2(C)[C@@]1(O)C(=O)COC(=O)C(C)(C)C [Flumethasone pivalate] (20 µM) | 0.889 | 0.954 | 1 | 0.811 | 1.04 (inactive) | 1 (inactive) | 1.04 (inactive) | 1 (inactive) | 0.998 (inactive) | 1.02 (inactive) | 0.984 (inactive) | 1.05 (inactive)
COc1cc(NS(=O)(=O)c2ccc(N)cc2)nc(OC)n1 [Sulfadimethoxine] (20 µM) | 0.79 | 0.992 | 1.1 | 1.01 | 0.891 (inactive) | 1.05 (inactive) | 1.29 (active) | 0.887 (inactive) | 0.946 (inactive) | 0.888 (inactive) | 1.03 (inactive) | 1.53 (active)
O=C1NCCN1c1ncc([N+](=O)[O-])s1 [Niridazole] (20 µM) | 0.0129 | 1.09 | 0.756 | 0.0406 | 1.11 (inactive) | 0.0363 (active) | 0.0455 (active) | 1.44 (inactive) | 1.03 (inactive) | 1.97 (active) | 1.02 (inactive) | 0.0533 (active)
CCN(CC)CCOC(=O)C(c1ccccc1)c1ccccc1 [Adiphenine hydrochloride] (20 µM) | 1.07 | 1.03 | 1.16 | 1 | 0.877 (inactive) | 1.05 (inactive) | 0.977 (inactive) | 1 (inactive) | 0.932 (inactive) | 1.01 (inactive) | 1.03 (inactive) | 0.968 (inactive)
C[C@]12CC[C@H]3C(=CCc4cc(O)ccc43)[C@@H]1CCC2=O [Equilin] (20 µM) | 0.994 | 0.964 | 0.954 | 1 | 1.01 (inactive) | 1.02 (inactive) | 0.996 (inactive) | 1.07 (inactive) | 0.996 (inactive) | 1.03 (inactive) | 0.978 (inactive) | 0.93 (inactive)
COc1c2occc2c(OC)c2c(=O)cc(C)oc12 [Khellin] (20 µM) | 0.981 | 0.994 | 1.03 | 1.11 | 1.06 (inactive) | 1 (inactive) | 1.04 (inactive) | 1 (inactive) | 1.01 (inactive) | 1.02 (inactive) | 0.992 (inactive) | 1.09 (inactive)
CC1(C)S[C@@H]2[C@H](NC(=O)C3(N)CCCCC3)C(=O)N2[C@H]1C(=O)O [Cyclacillin] (20 µM) | 0 | 1 | 1.02 | 0.0834 | 0.87 (inactive) | 0.0132 (active) | 0.0795 (active) | 0.887 (inactive) | 0.993 (inactive) | 1.36 (active) | 1 (inactive) | 0.0578 (active)
COc1cc(N)c(Cl)cc1C(=O)NC1CCN(CCCOc2ccc(F)cc2)CC1OC (stereo not drawn) [Cisapride] (20 µM) | 0.913 | 0.988 | 0.969 | 0.705 | 0.959 (inactive) | 0.972 (inactive) | 0.922 (inactive) | 1 (inactive) | 0.983 (inactive) | 1.02 (inactive) | 0.993 (inactive) | 0.929 (inactive)
NC(=O)Cc1cccc(C(=O)c2ccccc2)c1N [Nepafenac] (20 µM) | 1.01 | 1.03 | 1.06 | 1.09 | 0.929 (inactive) | 1.04 (inactive) | 1.06 (inactive) | 0.989 (inactive) | 0.993 (inactive) | 0.962 (inactive) | 1.04 (inactive) | 1.11 (inactive)
CN1CCC[C@@H]1CCO[C@](C)(c1ccccc1)c1ccc(Cl)cc1 [Clemastine fumarate] (20 µM) | 1.2 | 1.02 | 1.09 | 0.749 | 0.843 (inactive) | 1 (inactive) | 0.851 (inactive) | 1.06 (inactive) | 0.975 (inactive) | 1.12 (inactive) | 1.03 (inactive) | 0.886 (inactive)
NC(=O)OCC(COC(N)=O)c1ccccc1 [Felbamate] (20 µM) | 1.07 | 0.986 | 0.988 | 0.902 | 0.989 (inactive) | 1.02 (inactive) | 1.05 (inactive) | 1 (inactive) | 0.993 (inactive) | 1.05 (inactive) | 0.985 (inactive) | 1.07 (inactive)
Cc1scc2c1N(C(=O)CN1CCN(C)CC1)c1ccccc1NC2=O [Telenzepine dihydrochloride] (20 µM) | 1.09 | 1.07 | 1 | 1.01 | 0.927 (inactive) | 1.01 (inactive) | 1.01 (inactive) | 1.06 (inactive) | 0.984 (inactive) | 1 (inactive) | 1.01 (inactive) | 0.964 (inactive)
CCOC(=O)C(C)(N)Cc1cc(I)c(Oc2cc(I)c(O)c(I)c2)c(I)c1 (stereo not drawn) [Etiroxate hydrochloride] (20 µM) | 1.06 | 1.02 | 1.02 | 1.14 | 1.04 (inactive) | 1.03 (inactive) | 0.923 (inactive) | 0.951 (inactive) | 0.99 (inactive) | 0.958 (inactive) | 1 (inactive) | 1.01 (inactive)
OC(CCN1CCCCC1)(c1ccccc1)C1CC2C=CC1C2 (stereo not drawn) [Biperiden hydrochloride] (20 µM) | 1.01 | 1.01 | 1.17 | 0.975 | 0.911 (inactive) | 0.995 (inactive) | 0.916 (inactive) | 1.04 (inactive) | 0.999 (inactive) | 0.899 (inactive) | 1.01 (inactive) | 0.935 (inactive)

Reference: the supplement of paper PMC12494721
